# Only some compounds are listed: those with a hit (about 3% of all), similar ones and a draw of the others.
# Peg3 prom inh: Peg3 promoter-driven luciferase inhibitors, primary screen, cell-based, HeLa, luciferase luminescence. HeLa PEG-Prom luciferase reporter, overnight. inhibition, % at 20 µM. 360,000 tested, 1.7% active. AID 588405, 2011;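 active = inhibition of at least 50% at 20 µM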
# EWS-Fli inh: EWS/Fli-driven NR0B1 reporter inhibitors, primary screen, A673 cells, NR0B1 luciferase, luminescence, MLPCN library; viability-normalised; inhibition, % at 12.6 µM; 350,000 tested, 0.67% active; AID 651661, 2012;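 active = mean inhibition of at least 50% after viability correction, with every replicate also passing that limit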;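 note: firefly luciferase signal divided by Alamar Blue viability fluorescence both relative to DMSO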
# PAX8 inh HTS: inhibitors of PAX8-driven TPO luciferase reporter, primary screen, RMG-I cells, single concentration | SteadyGlo, 24 h | inhibition, % at 12.6 µM | 360,000 tested, 1.2% active;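 active = mean replicate inhibition at least 60% with every replicate also reaching 60%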;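 note: luciferase light reporting Pax8 driven TPO promoter activity; plate controls were median of neutral control wells for no effect and mitoxantrone controls for full effect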
# Shn3 inh set2: reduction of Shn3 3'UTR firefly luciferase signal, primary screen, Schnurri-3 inhibitor project, cell-based, Clone20 osteoblasts, set 2; inhibition, % at 12.5 µM; AID 588674, 2011; 360,000 tested, 0.52% active; Clone20 osteoblast Shn3 3'UTR firefly luciferase, 24 h;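 active = mean inhibition of at least 75% with every replicate also reaching 75%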;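 note: 0% = median of neutral control wells and 100% = pilot-screen positive control compound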
# TRPM1 prom inh: inhibitors of MITF-dependent TRPM1 promoter reporter, primary screen, cell-based, SK-MEL-5, single point, luciferase; AID 488899, 2010; inhibition, % at 12.5 µM; 330,000 tested, 0.83% active; SK-MEL-5 TRPM1 promoter luciferase, 24 h;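 active = mean inhibition across replicates of 60% or more, whatever share of single replicates reaches that level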
# ABHD5-PLIN5 inh: ABHD5-PLIN5 interaction inhibitors, primary screen, cell lysate, split luciferase complementation, luminescence. inhibition, % at 4 µM. Perilipin-5 (Homo sapiens) + 1-acylglycerol-3-phosphate O-acyltransferase ABHD5 (Homo …. 360,000 tested, 0.78% active. Split G. princeps luciferase complementation, 4 h;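 active = inhibition above the mean inhibition across every tested compound plus 3 SD, cut at about 22% in these data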;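 note: 0% = DMSO only wells and the 100% control is not disclosed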
# ABHD5 PLIN5 conf: ABHD5-PLIN5 interaction inhibitors, confirmation, biochemical, luminescence; shares compounds with ABHD5-PLIN5 inh; inhibition, % at 4 µM; 2,200 tested, 67% active; in the data active = inhibition above about 23%;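 note: 0% = DMSO vehicle wells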
# HNF4 split-luc: HNF4 dimerization inhibitors, counter-screen for ABHD5-PLIN5 interaction inhibitor project, biochemical, split-luciferase complementation, luminescence; inhibition, % at 4 µM; 2,200 tested, 77% active; shares compounds with ABHD5-PLIN5 inh; AID 651674, 2012;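 active = mean inhibition across replicate wells exceeding the computed hit threshold, cut at about 13% in these data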;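 note: light from luciferase halves that rejoin when HNF4 fusion proteins dimerize; 0% = DMSO only wells and the 100% control is not given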
# Target sequence (P41235 whole entry, looked up, the tested form may be a part): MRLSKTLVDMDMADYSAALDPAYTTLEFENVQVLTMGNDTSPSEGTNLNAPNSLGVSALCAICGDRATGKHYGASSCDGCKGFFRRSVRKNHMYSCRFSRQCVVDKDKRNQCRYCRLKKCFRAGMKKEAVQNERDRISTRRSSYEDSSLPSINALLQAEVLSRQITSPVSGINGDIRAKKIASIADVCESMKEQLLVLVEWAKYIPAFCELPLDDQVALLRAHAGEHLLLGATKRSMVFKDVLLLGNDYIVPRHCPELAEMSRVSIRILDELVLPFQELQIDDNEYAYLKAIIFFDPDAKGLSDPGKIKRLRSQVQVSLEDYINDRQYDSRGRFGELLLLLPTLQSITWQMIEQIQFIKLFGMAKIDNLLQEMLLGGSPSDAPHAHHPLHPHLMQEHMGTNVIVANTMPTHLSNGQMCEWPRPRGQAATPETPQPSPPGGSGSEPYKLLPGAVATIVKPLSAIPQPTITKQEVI
# An asterisk follows results filed as active; ? = inconclusive; / = no result shown.
SMILES,Peg3 prom inh,EWS-Fli inh,PAX8 inh HTS,Shn3 inh set2,TRPM1 prom inh,ABHD5-PLIN5 inh,ABHD5 PLIN5 conf,HNF4 split-luc
C/C=C/c1cnc2c(c1)C(=O)N([C@H](C)CO)C[C@@H](C)[C@H](CN(C)C(=O)NCCC)O2,/,-2,/,/,/,/,/,/
Cn1cc(/C=C/c2cc[n+](C)cc2)c2cc(F)ccc21,19,/,/,9,38,0,/,/
CCN(Cc1ccccc1)C(=O)c1cc(S(=O)(=O)N2CCOCC2)ccc1N1CCCC1,5,1,-7,0,0,8,/,/
O=C(NC1CCC1)[C@@H]1[C@@H](CO)[C@@H]2Cn3c(ccc(-c4ccccc4)c3=O)[C@@H]2N1CC1CC1,/,1,/,/,/,/,/,/
Oc1c(C(Nc2nc3ccccc3s2)c2ccco2)ccc2cccnc12 (stereo not given),-67,/,/,75,33,45*,20,14*
C[C@@H]1CN([C@H](C)CO)S(=O)(=O)c2ccc(C#Cc3ccc(F)cc3)cc2O[C@H]1CN(C)C(=O)NC1CCCC1,/,29,/,/,/,/,/,/
O=c1c(C(c2ccc(O)cc2)c2c(O)nc3n(c2=O)CCCS3)c(O)nc2n1CCCS2,17,/,/,8,15,29*,84*,71*
Cc1ccc(/C=C/C(=O)c2nc3ccccc3[nH]2)cc1,-91,/,-32,4,-8,69*,90*,85*
Cc1nnsc1S(=O)c1ccc(Cl)cc1 (stereo not given),17,17,7,-6,9,5,/,/
Nc1ccccc1SC(CC(=O)c1ccccc1)c1ccc([N+](=O)[O-])cc1 (stereo not given),25,-52,-113,-40,/,71*,70*,85*
COc1ccc(C(C(=O)Nc2c(C)cccc2C)n2c(=O)c(-c3ccco3)nc3ccccc32)cc1 (stereo not given),/,34,18,/,/,81*,98*,48*
O=C(Cn1nc(CNc2ccc(Cl)cc2)[n+]2c1CCCCC2)c1ccc(Br)cc1,14,-9,1,-3,10,30*,18,-2
CC(O)CNCCCOc1ccc(Cl)cc1C(C)(C)C (stereo not given),81*,11,3,-12,-10,29*,11,6
COc1ccc(CCC(=O)Nc2c(-c3ccc(N(C)C)cc3)[nH][nH]c2=O)cc1,9,7,-8,12,/,86*,22,79*
CC(C)C#Cc1ccc2c(c1)O[C@H](CN(C)C(=O)c1ccncc1)[C@H](C)CN([C@@H](C)CO)S2(=O)=O,/,1,8,/,/,/,/,/
C=CCOc1cccc(C(=O)N2CCCC(CCC(=O)NCc3ccccc3F)C2)c1 (stereo not given),-30,8,4,10,-31,-4,/,/
COc1cccc(S(=O)(=O)N[C@@H]2CC[C@@H](CCn3cc(-c4ccccn4)nn3)O[C@H]2CO)c1,/,0,5,/,/,/,/,/
CCCn1c(CC)nc([N+](=O)[O-])c1S(=O)(=O)c1ccccc1,-1,/,82*,64,?,42*,50*,54*
O=C(NC1(O)C(=O)c2ccccc2C1=O)c1ccc(C(F)(F)F)cc1,-9,19,-18,-4,/,28*,54*,64*
C[C@H]1CN([C@@H](C)CO)C(=O)c2cc(NC(=O)NC3CCCCC3)ccc2O[C@H]1CN(C)C,/,-1,-3,/,/,/,/,/
Cc1noc(C)c1NC(=O)N(C)C[C@H]1Oc2c(NC(=O)c3cnccn3)cccc2C(=O)N([C@H](C)CO)C[C@@H]1C,/,6,/,/,/,/,/,/
COc1ccc2c3c(n(C)c2c1)[C@@H](CO)N(C(=O)CN1CCOCC1)CC31CN(C)C1,/,-2,/,/,/,/,/,/
COc1ccc(OCc2cn(CC(=O)c3ccc(O)cc3)nn2)cc1,-23,-5,-17,-17,0,24*,60*,30*
O=C(CN1C(=O)S/C(=C\C=C\c2ccccc2)C1=O)Nc1ccc(O)cc1,-223,/,/,-26,-8,30*,12,3
O=C(C[C@H]1C[C@@H]2c3cc(NS(=O)(=O)c4ccc(F)cc4)ccc3O[C@@H]2[C@@H](CO)O1)NCC1CC1,/,-1,4,/,/,/,/,/
SMILES,Peg3 prom inh,EWS-Fli inh,PAX8 inh HTS,Shn3 inh set2,TRPM1 prom inh,ABHD5-PLIN5 inh,ABHD5 PLIN5 conf,HNF4 split-luc
C[C@@H]1CN([C@H](C)CO)C(=O)c2cc(N(C)C)ccc2O[C@@H]1CN(C)C(=O)Nc1ccc(C(F)(F)F)cc1,/,-2,20,/,/,/,/,/
COCC#Cc1ccc2c(c1)O[C@@H](CN(C)CC1CCCC1)[C@H](C)CN([C@@H](C)CO)S2(=O)=O,/,-3,-1,/,/,/,/,/
O=C(N[C@@H]1CC[C@H](CC(=O)N2CCN(c3ccccc3)CC2)O[C@H]1CO)c1ccncc1,/,2,-1,/,/,/,/,/
CC(C)CC#Cc1cnc2c(c1)C(=O)N([C@H](C)CO)C[C@H](C)[C@H](CN(C)Cc1ccccn1)O2,/,-8,/,/,/,/,/,/
COc1ccc(C#Cc2ccc3c(c2)c(=O)c2ccccc2n3C)cc1,-42,40,-11,-3,4,7,/,/
O=[N+]([O-])c1ccc(NN=Cc2ccc(O)cc2O)nc1,-76,-88,15,78,1,5,/,/
CNC[C@@H]1Oc2cc(C#Cc3ccncc3)ccc2S(=O)(=O)N([C@H](C)CO)C[C@@H]1C,/,-10,20,/,/,/,/,/
O=c1c2ccccc2sn1-c1cc(S(=O)(=O)N2CCOCC2)ccc1N1CCCC1,8,/,/,25,13,13,/,/
COc1ccccc1-c1cc(C(=O)NC2CCN(C)CC2)c2ccc(Cl)c(C)c2n1,105*,/,12,20,8,32*,20,-3
O=C(C[C@H]1CC[C@H]2[C@@H](COC[C@@H](O)CN2Cc2cc(F)ccc2F)O1)N1CCc2ccccc2C1,/,3,44,/,/,/,/,/
O=C1C=C(c2ccccc2)C(=O)N1Nc1ccccc1,96*,/,/,46,56,86*,100*,107*
O=C(O)c1cc(N2C(=O)C=CC2=O)cc(N2C(=O)C=CC2=O)c1,2,6,-7,-3,-17,24*,80*,109*
O=C(NC(NNc1ccc([N+](=O)[O-])cc1)(C(F)(F)F)C(F)(F)F)c1ccccc1Cl,4,/,/,-8,11,-6,/,/
CCCc1nnc(NC(=O)c2nc(S(=O)(=O)Cc3cccc(C)c3)ncc2Cl)s1,109*,/,-7,93*,78*,28*,74*,42*
CCCCC(=O)Nc1cccc(C(=O)Nc2ccccc2C(=O)O)c1,0,-4,-28,-9,3,95*,3,1

# Screening results deposited in PubChem by several laboratories.
